Records with an inconclusive call do not appear. Activity calls are given as the source filed them. Unless noted, calls come from the whole dose curve; as a rule, active = well fitted curve in the direction sought with a large enough effect; inconclusive = small, poorly fitted or top-dose-only effect, or another doubt; inactive = no such curve, though single readings can be large; an effect the other way counts as inactive or inconclusive.
Assays:
[1] = P-glycoprotein substrates identified in KB-8-5-11 adenocarcinoma cell line, qHTS therapeutic library screen (AID 1346987); note: nearly all actives have a fitted effect of over 65% in size; note: potency is the fitted concentration of half-maximal effect
How it was run: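 KB-8-5-11: colchicine-selected sub-line of KB-3-1 over-expressing P-gp; assay medium lacked colchicine. 72 h drug exposure at 37 degree C, CellTiter-Glo.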

KB-3-1 = assay: Cytotoxic Profiling of Annotated Libraries Using Quantitative High-Throughput Screening (AID 1296008); settings: Five cell lines viability, CellTiter-Glo ATP luminescence, 48-72 h; max response: stronger effect = lower value; note: nearly all actives have a fitted effect of over 60% in size; note: potency is the fitted concentration of half-maximal effect
How it was run: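 Compounds were pin-transferred onto cells and incubated 48 or 72 hr at 37 degree Celsius, 95% humidity. CellTiter-Glo was added, plates sat 10 min at room temperature, then ATP-coupled luminescence was imaged as the viability read-out.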

astro = assay: Drug repurposing screens with cells derived from glioblastoma tumor samples (AID 1345199); settings: viability, ATP luminescence, 48 h; series mostly up to 45.9 µM; note: nearly all actives have a fitted effect of over 40% in size; note: potency is the fitted concentration of half-maximal effect
How it was run: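 Four patient lines of CD133+ GBM neurospheres were screened at several concentrations; hits were retested in those lines plus three slower-growing GBM lines, using 48-hour treatment and ATP-based viability.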

CRL-7250 = normal cell line; assay: qHTS assay to identify novel small-molecules to repurpose for Merkel cell carcinoma treatment (AID 1296009); settings: MCC and control cell lines, CellTiter-Glo viability, 72 h; series mostly up to 92 µM; note: nearly all actives have a fitted effect of over 60% in size
How it was run: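 Cells exposed to NPC (8-point) and MIPE (11-point) compound dilutions for 72 hr at 37 degree celsius; viability read by CellTiter-Glo luminescence, normalized to no-cell and DMSO in-plate controls.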

[2] = target: Luciferin 4-monooxygenase (Photinus pyralis) (UniProt P08659); assay: Biochemical firefly luciferase enzyme assay for NPC (AID 624030);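 note: purified P. pyralis luciferase at 10 nM with luciferin and ATP substrate; 0% = DMSO and -100% = full luciferase inhibition by PTC124 control; nearly all actives have a fitted effect of over 70% in size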
Luciferin 4-monooxygenase (Photinus pyralis), sequence (P08659 whole entry, looked up): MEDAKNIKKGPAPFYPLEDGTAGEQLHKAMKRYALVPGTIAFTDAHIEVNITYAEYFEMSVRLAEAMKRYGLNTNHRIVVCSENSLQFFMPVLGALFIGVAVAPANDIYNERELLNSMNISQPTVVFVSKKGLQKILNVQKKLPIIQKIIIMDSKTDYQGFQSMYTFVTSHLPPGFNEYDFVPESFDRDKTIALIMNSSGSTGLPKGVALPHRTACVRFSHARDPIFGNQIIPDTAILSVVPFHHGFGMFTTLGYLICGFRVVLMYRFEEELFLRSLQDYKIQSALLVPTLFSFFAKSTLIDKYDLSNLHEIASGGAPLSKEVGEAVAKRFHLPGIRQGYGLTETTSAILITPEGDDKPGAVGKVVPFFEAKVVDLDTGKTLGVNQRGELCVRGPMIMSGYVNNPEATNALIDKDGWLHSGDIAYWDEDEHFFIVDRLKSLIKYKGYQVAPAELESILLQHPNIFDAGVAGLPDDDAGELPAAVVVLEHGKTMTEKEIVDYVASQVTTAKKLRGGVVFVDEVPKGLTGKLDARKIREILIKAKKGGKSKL
How it was run: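 Counter-screen for direct inhibition of the luciferase enzyme by approved-drug library compounds, run at 10 nM enzyme in 50 mM Tris acetate (final). Luminescence was read within 5 min of enzyme-buffer addition and normalized to PTC124 versus DMSO (0%).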

[3] = qHTS Assay for Identifying Gametocytocidal Compounds (AID 743244);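 note: % is set by controls: 0 for no effect and ±100 for the full control effect; actives lower the fluorescent signal which means gametocytes are killed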; settings: P. falciparum 3D7 stage III-V gametocytes, alamarBlue, 72 h; max response: stronger effect = lower value
How it was run: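 Stage III-V P. falciparum 3D7 gametocytes, 20,000 per well, were exposed to compounds for 72 h at 37C, 5% CO2. AlamarBlue was then added for 24 h and viability was read as fluorescence at Ex 525/Em 598 nm.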

Furin (Homo sapiens) = Furin (Homo sapiens) (UniProt P09958); assay: Furin counterscreen qHTS for Zika virus inhibitors (AID 1347149);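 note: purified recombinant full-length human furin enzyme at 5 nM; fluorescence gain from furin cutting a BOC-RVRR-AMC peptide substrate over 15 min; top concentration of the series differs between compounds; plate controls were no-inhibitor control for no effect and no-enzyme control for full effect; nearly all actives have a fitted effect of over 70% in size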
Furin (Homo sapiens), sequence (P09958 whole entry, looked up): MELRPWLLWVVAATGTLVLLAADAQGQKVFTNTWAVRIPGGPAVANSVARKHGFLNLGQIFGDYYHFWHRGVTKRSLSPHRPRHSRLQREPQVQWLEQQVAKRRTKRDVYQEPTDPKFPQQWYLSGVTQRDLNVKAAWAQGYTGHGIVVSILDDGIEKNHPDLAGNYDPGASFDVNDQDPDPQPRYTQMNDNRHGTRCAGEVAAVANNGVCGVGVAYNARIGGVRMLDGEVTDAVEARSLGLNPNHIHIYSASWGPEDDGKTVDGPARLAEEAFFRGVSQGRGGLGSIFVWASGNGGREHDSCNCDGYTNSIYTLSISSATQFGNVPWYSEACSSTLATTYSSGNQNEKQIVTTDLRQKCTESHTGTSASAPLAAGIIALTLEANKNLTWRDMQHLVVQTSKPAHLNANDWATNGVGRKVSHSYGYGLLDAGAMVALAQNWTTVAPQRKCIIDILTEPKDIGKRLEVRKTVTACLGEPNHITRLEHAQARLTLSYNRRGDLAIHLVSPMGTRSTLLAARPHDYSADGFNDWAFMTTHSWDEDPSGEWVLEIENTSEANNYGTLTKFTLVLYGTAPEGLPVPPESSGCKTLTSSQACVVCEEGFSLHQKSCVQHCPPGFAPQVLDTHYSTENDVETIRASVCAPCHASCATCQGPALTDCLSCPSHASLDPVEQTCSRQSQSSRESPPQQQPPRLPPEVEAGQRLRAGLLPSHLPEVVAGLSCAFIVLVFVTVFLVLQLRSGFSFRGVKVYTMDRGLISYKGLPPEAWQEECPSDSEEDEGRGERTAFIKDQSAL
How it was run: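 Fluorogenic cleavage of BOC-RVRR-AMC (2 microM final, Km ~15 µM) was monitored (ex 340, em 450 nm) at 37C after 15 min RT preincubation of 5 nM furin with compounds in HEPES pH 7.0 buffer with CaCl2 and Triton X-100. Percent inhibition was fitted to a 4-parameter Hill curve.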

[4] = test system: Zika virus NS2B-NS3 protease (linked construct); assay: Confirmatory screen NINDS AMC qHTS for Zika virus inhibitors (AID 1347152);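 note: AMC fluorescence gain from cleaved Bz-Nle-KRR-AMC substrate over 15 min; top concentration of the series differs between compounds; 0% = no-inhibitor control and -100% = no-enzyme control; nearly all actives have a fitted effect of over 70% in size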
How it was run: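 Purified NS2B-NS3 protease with NS2B hydrophilic domain linked to NS3 protease domain by flexible linker, 1 nM final in 10 mM Tris-HCl pH 8.0, 0.01% Tween 20. Compounds preincubated 15 min, room temperature; Bz-Nle-KRR-AMC 10 microM (Km 18.3 µM); 15-min fluorescence change, 4-parameter Hill fit.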

[5] = test system: Zika virus NS2B-NS3 protease (unlinked complex); assay: Confirmatory screen GU AMC qHTS for Zika virus inhibitors (AID 1347153);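 note: percent inhibition with 0% = no inhibitor control and 100% = no enzyme control; nearly all actives have a fitted effect of over 70% in size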
How it was run: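 Noncovalent NS2B hydrophilic domain/NS3 protease complex (25 nM) in 10 mM Tris-HCl pH 8.0, 0.01% Tween 20 was preincubated 15 min at room temperature with compounds. Then 10 µM AMC substrate (Km 18.3 µM) was added; fluorescence was read over 15 min and fitted to a 4-parameter Hill equation.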

[6] = Confirmatory screen NINDS Rhodamine qHTS for Zika virus inhibitors (AID 1347161);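 note: purified Zika NS2B-NS3 protease with linked NS2B cofactor domain and Rhodamine110 peptide substrate; plate controls were no-inhibitor control for no effect and no-enzyme control for full effect; nearly all actives have a fitted effect of over 60% in size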
How it was run: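 Purified NS2B-NS3 protease with the NS2B hydrophilic domain joined by a flexible linker (25 nM) in 10 mM Tris-HCl pH 8.0, 0.01% Tween 20, preincubated 15 min at RT with compound; Rhodamine110 peptide substrate 1.5 µM; fluorescence change over 15 min; 4-parameter Hill fit.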

[7] = Vero cells viability qHTS for Zika virus inhibitors (AID 1347167); note: % is set by controls: 0 for no effect and ±100 for the full control effect
How it was run: (§1)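 Counter-screen for cytotoxicity of hits from NS2B-NS3 protease qHTS. Overnight-attached cells (2.5 x 10^5 cells/mL, DMEM/4% FBS) were dosed in titration, incubated 24 to 48 hours, then assayed by CellTiter Glo.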

[8] = HepG2 cells viability qHTS for Zika virus inhibitors (AID 1347168); note: % is set by controls: 0 for no effect and ±100 for the full control effect
How it was run: as §1

[9] = qHTS for Inhibitors of the Functional Ribonucleoprotein Complex (vRNP) of Lassa (LASV) Arenavirus: LASV Primary Screen - GLuc reporter signal (AID 1347082; calls by dose curve; tested in HEK293 reporter line; note: % is set by controls: 0 for no effect and ±100 for the full control effect; nearly all actives have a fitted effect of over 60% in size)
[10] = qHTS for Inhibitors of the Functional Ribonucleoprotein Complex (vRNP) of Lassa (LASV) Arenavirus: Viability assay - alamar blue signal for LASV Primary Screen (AID 1347083; calls by dose curve; tested in HEK293 reporter line; note: % is set by controls: 0 for no effect and ±100 for the full control effect; nearly all actives have a fitted effect of over 80% in size)
[11] = qHTS for Inhibitors of the Functional Ribonucleoprotein Complex (vRNP) of Lymphocytic Choriomeningitis Arenaviruses (LCMV): Viability assay - alamar blue signal for LCMV Primary Screen (AID 1347085; calls by dose curve; tested in HEK293 reporter line; note: % is set by controls: 0 for no effect and ±100 for the full control effect; nearly all actives have a fitted effect of over 80% in size)
[12] = target: Nucleoprotein (Lymphocytic choriomeningitis virus (strain Armstrong)) (UniProt P09992); assay: qHTS for Inhibitors of the Functional Ribonucleoprotein Complex (vRNP) of Lymphocytic Choriomeningitis Arenaviruses (LCMV): LCMV Primary Screen - GLuc reporter signal (AID 1347086; calls by dose curve)
Nucleoprotein (Lymphocytic choriomeningitis virus (strain Armstrong)), sequence (P09992 whole entry, looked up): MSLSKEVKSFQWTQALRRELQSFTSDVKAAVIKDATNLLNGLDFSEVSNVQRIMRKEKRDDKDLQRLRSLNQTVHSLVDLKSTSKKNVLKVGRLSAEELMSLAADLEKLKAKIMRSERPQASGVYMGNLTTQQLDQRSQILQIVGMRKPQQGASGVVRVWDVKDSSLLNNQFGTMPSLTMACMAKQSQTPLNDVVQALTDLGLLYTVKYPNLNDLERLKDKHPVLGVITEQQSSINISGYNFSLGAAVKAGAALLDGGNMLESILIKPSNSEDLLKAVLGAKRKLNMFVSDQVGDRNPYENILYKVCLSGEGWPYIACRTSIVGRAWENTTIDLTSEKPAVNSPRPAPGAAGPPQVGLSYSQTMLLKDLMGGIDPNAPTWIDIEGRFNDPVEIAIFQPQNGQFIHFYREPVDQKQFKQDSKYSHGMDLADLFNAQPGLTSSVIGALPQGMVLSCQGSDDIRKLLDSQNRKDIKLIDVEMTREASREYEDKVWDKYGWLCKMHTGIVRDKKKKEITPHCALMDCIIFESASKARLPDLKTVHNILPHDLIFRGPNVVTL

[13] = Primary qHTS for inhibitors of SARS-S pseudo-typed particle cell entry (AID 1479145; calls by dose curve; note: nearly all actives have a fitted effect of over 45% in size)
[14] = Primary qHTS for Huh7 cytotoxicity: counterscreen for inhibitors of MERS-S pseudotyped particle cell entry (AID 1479147; calls by dose curve); settings: outcome: dose series up to 57.1 µM unless noted
[15] = Primary qHTS for inhibitors of MERS-S pseudo-typed particle cell entry (AID 1479149; calls by dose curve; note: nearly all actives have a fitted effect of over 60% in size)
[16] = Primary qHTS for Vero E6 cytotoxicity: counterscreen for inhibitors of SARS-S pseudo-typed particle cell entry (AID 1479150; calls by dose curve); settings: outcome: dose series up to 57.1 µM unless noted
[17] = Primary qHTS to identify inhibitors of SARS-CoV-2 cell entry (AID 1645846; calls by dose curve; note: nearly all actives have a fitted effect of over 45% in size); settings: activity change, negative = inhibition: at 57.1 µM (top of the series) unless noted
How it was run: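 Luminescence readout (Bright-Glo luciferase) 48 h after pseudoparticle addition. HEK293-ACE2 cells, 1500/well; compound pre-incubation 1 h; Normalized to spike PP and bald PP.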

[18] = target: Glutathione peroxidase 1 (Homo sapiens) (UniProt P07203); assay: Primary qHTS Assay for Inhibitors of Recombinant Selenoprotein Glutathione Peroxidase 1 (GPX1) (AID 1845191); note: nearly all actives have a fitted effect of over 65% in size
Glutathione peroxidase 1 (Homo sapiens), sequence (P07203 whole entry, looked up): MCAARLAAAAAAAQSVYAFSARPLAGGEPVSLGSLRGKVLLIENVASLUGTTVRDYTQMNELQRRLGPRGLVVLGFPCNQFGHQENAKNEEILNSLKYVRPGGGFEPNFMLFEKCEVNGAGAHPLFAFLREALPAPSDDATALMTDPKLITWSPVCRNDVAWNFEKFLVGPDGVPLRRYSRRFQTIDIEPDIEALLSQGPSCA
How it was run: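 Recombinant GPX1 (10 nM final) was preincubated with compound for 30 min at room temperature, then reacted with 1 mM GSH, 0.5 mM CHP, 0.5 mM NADPH and 100 nM glutathione reductase; NADPH fluorescence (340/450 nm) was read at 0 and 15 min.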

[19] = target: Phospholipid hydroperoxide glutathione peroxidase GPX4 (Homo sapiens) (UniProt P36969); assay: Primary qHTS Assay for Inhibitors of Recombinant Selenoprotein Glutathione Peroxidase 4 (GPX4) (AID 1845192); note: nearly all actives have a fitted effect of over 65% in size
Phospholipid hydroperoxide glutathione peroxidase GPX4 (Homo sapiens), sequence (P36969 whole entry, looked up): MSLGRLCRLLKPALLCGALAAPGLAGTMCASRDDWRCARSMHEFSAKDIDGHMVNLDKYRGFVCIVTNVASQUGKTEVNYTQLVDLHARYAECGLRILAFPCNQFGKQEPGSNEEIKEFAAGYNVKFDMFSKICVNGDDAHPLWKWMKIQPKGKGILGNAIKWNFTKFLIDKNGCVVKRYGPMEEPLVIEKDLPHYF
How it was run: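 GR-coupled readout: 100 nM GR, 1 mM GSH, 0.5 mM NADPH; NADPH fluorescence (ex 340/em 450 nm) read at t=0 and after 15 min RT. GPX4 200 nM, preincubated 30 min with compound; substrate 0.5 mM CHP.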

[20] = Cytotoxicity counterscreen for inhibitors of SARS-CoV-2 cell entry (AID 1645845; calls by dose curve; note: nearly all actives have a fitted effect of over 50% in size)
How it was run: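 Expi293F/hACE2 cells seeded overnight; cpd pin-transferred in DMSO, 1 h preincubation, + media, 48 h 37 C 5% CO2; ATPLite 1step luminescence; normalized to cells and no cells.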

[21] = target: Cytochrome P450 1A2 (Homo sapiens) (UniProt P05177); assay: p450-cyp1a2 (AID 410; calls by dose curve;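 note: -100% = full effect of reference inhibitor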)
Cytochrome P450 1A2 (Homo sapiens), sequence (P05177 whole entry, looked up): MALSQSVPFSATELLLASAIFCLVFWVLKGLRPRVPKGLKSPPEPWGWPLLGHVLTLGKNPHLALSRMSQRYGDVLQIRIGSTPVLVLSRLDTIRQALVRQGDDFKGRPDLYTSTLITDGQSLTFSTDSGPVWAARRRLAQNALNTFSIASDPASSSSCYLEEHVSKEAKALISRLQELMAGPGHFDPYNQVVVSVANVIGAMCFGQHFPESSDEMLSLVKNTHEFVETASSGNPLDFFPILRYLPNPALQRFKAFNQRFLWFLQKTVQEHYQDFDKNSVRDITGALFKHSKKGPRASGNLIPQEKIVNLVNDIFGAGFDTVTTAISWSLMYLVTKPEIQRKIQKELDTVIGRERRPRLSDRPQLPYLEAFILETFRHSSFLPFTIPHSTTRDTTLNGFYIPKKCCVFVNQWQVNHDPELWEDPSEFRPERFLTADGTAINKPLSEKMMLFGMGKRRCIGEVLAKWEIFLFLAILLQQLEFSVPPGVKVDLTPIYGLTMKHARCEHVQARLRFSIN
How it was run: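 Human CYP1A2 (20nM) demethylated Luciferin-ME at its Km (100uM) in 100mM KPO4. After 10 min compound preincubation, NADPH regeneration ran the reaction 60 min at room temperature. Luciferin was read by luminescence, normalized to 57 uM furafylline.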

[22] = target: Mitogen-activated protein kinase 10 (Mus musculus) (UniProt Q61831); assay: JNK3 AlphaScreen Assay (AID 530; active = well fitted curve in either direction with a large enough effect, not every such curve was filed as active;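 note: kinase came from lysate of stimulated human HepG2 cells; signal reports phosphorylation of biotinylated GST-cJun 1-79 at Ser73 with 10 µM ATP; % is set by controls: 0 for no effect and ±100 for the full control effect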)
How it was run: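 JNK3 came from HepG2 lysates pre-activated with IL-1beta and TNF-alpha and phosphorylated biotinylated GST-cJun (1-79) at 10 uM ATP, pH 7.6, room temperature. Compounds were titrated. AlphaScreen signal used anti-phospho-cJun (Ser73) antibody.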

[23] = target: 3',5'-cyclic-AMP phosphodiesterase 4B (Homo sapiens) (UniProt Q07343); assay: qHTS Assay for Inhibitors of PDE-IV (AID 607; active = well fitted activation curve with a large enough effect in the main read-out, with a control signal flat, not every such curve was filed as active; note: % of control where 0% means no effect)
3',5'-cyclic-AMP phosphodiesterase 4B (Homo sapiens), sequence (Q07343 whole entry, looked up): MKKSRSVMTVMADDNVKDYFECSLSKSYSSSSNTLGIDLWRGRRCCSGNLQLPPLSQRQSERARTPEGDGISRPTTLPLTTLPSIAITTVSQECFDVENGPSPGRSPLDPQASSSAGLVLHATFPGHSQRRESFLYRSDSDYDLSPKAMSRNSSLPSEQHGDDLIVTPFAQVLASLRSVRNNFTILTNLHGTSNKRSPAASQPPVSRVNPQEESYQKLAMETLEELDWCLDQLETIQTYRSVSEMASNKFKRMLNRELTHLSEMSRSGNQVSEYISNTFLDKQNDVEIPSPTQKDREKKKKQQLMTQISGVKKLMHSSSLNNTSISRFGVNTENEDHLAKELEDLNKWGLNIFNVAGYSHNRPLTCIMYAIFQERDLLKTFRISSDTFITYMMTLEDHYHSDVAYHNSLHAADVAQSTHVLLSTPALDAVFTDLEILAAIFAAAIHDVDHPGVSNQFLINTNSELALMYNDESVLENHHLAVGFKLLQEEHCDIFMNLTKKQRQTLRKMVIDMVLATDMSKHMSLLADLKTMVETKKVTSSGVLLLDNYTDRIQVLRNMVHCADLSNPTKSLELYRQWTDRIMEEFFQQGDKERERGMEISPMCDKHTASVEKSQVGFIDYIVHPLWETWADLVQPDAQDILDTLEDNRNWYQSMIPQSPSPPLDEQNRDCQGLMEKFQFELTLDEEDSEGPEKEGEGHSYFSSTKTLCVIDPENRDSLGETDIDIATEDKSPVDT
How it was run: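 ACTOne HEK293 cells carry a modified cAMP-gated CNG channel and express endogenous PDE4; plated 1000 cells/well, compounds up to 22.9 uM final. Membrane-potential dye fluorescence (ex 535/em 590) was read; parental cells received 10 uM forskolin + 100 uM RO 20-1724.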

[24] = qHTS Assay for Lipid Storage Modulators (AID 1519; calls by dose curve); settings: Drosophila S3 cells, BODIPY lipid droplet/cell ratio, laser cytometry, cells loaded with oleic acid
How it was run: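 Cells seeded at 5,000 per well were treated with compounds over a concentration series and loaded with oleic acid (400 uM, as added). Lipid droplet fluorescence (488 nm excitation, 500-530 nm channel) was read by laser-scanning cytometry and normalized to 20 uM Triacsin C.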

[25] = target: Ubiquitin carboxyl-terminal hydrolase 1 (Homo sapiens) (UniProt O94782); assay: Inhibitors of USP1/UAF1: Pilot qHTS (AID 504865);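 note: rhodamine fluorescence freed from ubiquitin-rhodamine substrate followed over time; top concentration of the series differs between compounds; % is set by controls: 0 for no effect and ±100 for the full control effect; nearly all actives have a fitted effect of over 35% in size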
Ubiquitin carboxyl-terminal hydrolase 1 (Homo sapiens), sequence (O94782 whole entry, looked up): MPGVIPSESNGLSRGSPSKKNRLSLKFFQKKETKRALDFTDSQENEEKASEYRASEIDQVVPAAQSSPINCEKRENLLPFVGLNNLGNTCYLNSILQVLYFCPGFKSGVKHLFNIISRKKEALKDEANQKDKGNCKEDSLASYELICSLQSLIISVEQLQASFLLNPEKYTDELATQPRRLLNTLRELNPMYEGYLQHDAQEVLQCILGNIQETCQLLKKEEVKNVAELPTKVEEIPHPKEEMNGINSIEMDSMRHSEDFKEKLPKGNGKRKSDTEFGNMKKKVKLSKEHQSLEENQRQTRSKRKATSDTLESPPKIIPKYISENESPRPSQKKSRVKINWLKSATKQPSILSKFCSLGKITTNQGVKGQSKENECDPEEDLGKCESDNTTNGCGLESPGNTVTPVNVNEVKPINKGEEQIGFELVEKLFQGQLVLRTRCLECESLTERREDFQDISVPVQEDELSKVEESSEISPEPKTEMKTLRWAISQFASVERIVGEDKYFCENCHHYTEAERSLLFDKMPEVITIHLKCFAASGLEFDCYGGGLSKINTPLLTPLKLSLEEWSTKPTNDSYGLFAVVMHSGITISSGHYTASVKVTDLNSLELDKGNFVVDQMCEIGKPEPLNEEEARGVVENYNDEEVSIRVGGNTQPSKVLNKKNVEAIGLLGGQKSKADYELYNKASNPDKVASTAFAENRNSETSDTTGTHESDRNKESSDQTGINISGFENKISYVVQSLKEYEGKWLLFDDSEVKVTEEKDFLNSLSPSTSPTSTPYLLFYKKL
How it was run: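 USP1/UAF1 complex (1nM) preincubated with compound 15 min at room temperature, then Ub-Rho substrate (150nM final) added. Fluorescence read kinetically at 480/540 nm, 6 reads every 60 seconds. Buffer: 50mM HEPES pH 7.8, 0.5mM EDTA, 0.1 mg/ml BSA, 1mM TCEP, 0.01% Tween-20.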

[26] = target: DNA dC->dU-editing enzyme APOBEC-3G (Homo sapiens) (UniProt Q9HC16); assay: qHTS for inhibitors of Vif-A3G interactions: Validation (AID 588379); note: 0% is about no effect
DNA dC->dU-editing enzyme APOBEC-3G (Homo sapiens), sequence (Q9HC16 whole entry, looked up): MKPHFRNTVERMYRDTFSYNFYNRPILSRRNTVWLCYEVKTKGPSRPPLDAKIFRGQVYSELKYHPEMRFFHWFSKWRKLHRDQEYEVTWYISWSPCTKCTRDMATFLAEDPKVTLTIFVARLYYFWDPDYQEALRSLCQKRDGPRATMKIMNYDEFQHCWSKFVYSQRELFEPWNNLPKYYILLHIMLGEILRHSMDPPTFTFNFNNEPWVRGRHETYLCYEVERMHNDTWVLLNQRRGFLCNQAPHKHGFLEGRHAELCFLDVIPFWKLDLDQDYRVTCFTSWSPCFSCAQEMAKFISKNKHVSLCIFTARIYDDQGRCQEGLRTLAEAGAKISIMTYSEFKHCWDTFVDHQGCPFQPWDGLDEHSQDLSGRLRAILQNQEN
How it was run: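 HeLa cells stably expressing Vif and A3G-eYFP, 700 cells/well, incubated overnight at 37 deg C, then exposed to compound overnight at 37 deg C. Inhibition of Vif-mediated degradation read as increased yellow fluorescence (Ex 488/Em 500-530) by laser-scanning cytometry.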

[27] = test system: Zika virus NS2B-NS3 protease; assay: Primary screen GU AMC qHTS for Zika virus inhibitors (AID 1347154)
How it was run: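 Unlinked Zika NS2B hydrophilic domain/NS3 protease domain noncovalent complex (25 nM final) in 10 mM Tris-HCl pH 8.0, 0.01% Tween 20, with AMC peptide substrate. Fluorescence (ex 340, em 450 nm) change over 15 min, room temperature; percent inhibition fitted to 4-parameter Hill equation.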

[28] = Primary qHTS for small molecule stabilizers of the endoplasmic reticulum resident proteome: Secreted ER Calcium Modulated Protein (SERCaMP) assay (AID 1508630); note: % is set by controls: 0 for no effect and ±100 for the full control effect
How it was run: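 GLuc-SERCaMP-expressing SH-SY5Y cells, pretreated 16 h with compound, are challenged with thapsigargin to empty ER calcium stores; after 4 h, coelenterazine is added directly to the medium and luminescence is imaged.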

C[C@@H](N)C(=O)c1ccccc1
inactive: Potency [1] | max response (KB-3-1) 2.24% | Potency (astro)

Cc1c(CN(C)C(=O)/C=C/c2cnc3c(c2)CCC(=O)N3)oc2ccccc12
inactive: Potency (CRL-7250)

CCCSc1cc(OC)c(CCN)cc1OC
inactive: Potency [2]
active: Potency [1] 20 µM | Potency (KB-3-1) 17.8 µM | Potency (astro) 31.6 µM

O=C(/C=C/c1ccc(O)cc1)OCC1OC(O)C(OC2OC(CO)C(O)C(O)C2O)C(O)C1O (stereo not drawn)
inactive: Potency (CRL-7250)

CN1CCN=C(c2ccccc2)c2cc(Cl)ccc21
inactive: Potency [2] | max response [3] 0.139% | Potency [1] | max response (KB-3-1) 8.16% | Potency (astro)

C[C@@H]1[C@@H]2Cc3ccc(O)cc3[C@@]1(C)CCN2CCc1ccccc1
active: Potency [1] 12.6 µM
inactive: Potency (Furin (Homo sapiens)) | Potency [4] | Potency [5] | Potency [6] | Potency [7] | Potency [8] | max response (KB-3-1) -19% | Potency (astro)

COC(=O)[C@H]1[C@@H](OC(=O)c2ccccc2)C[C@@H]2CC[C@H]1N2C
inactive: max response [3] -15.4% | Potency [1] | Potency [9] | Potency [10] | Potency [11] | Potency [12] | Potency [13] | outcome [14] inactive [at 114 µM] | Potency [15] | outcome [16] inactive [at 114 µM] | Potency [18] | Potency [19] | max response (KB-3-1) 1.68% | Potency (astro)
-14.7% [at 114 µM]: activity change, negative = inhibition [17]

CC(=O)[C@@]1(O)CC[C@H]2[C@@H]3CCC4=CC(=O)CC[C@]4(C)C3(F)[C@@H](O)C[C@@]21C (stereo partly drawn)
inactive: max response [3] 7.59% | Potency [1] | outcome [14] | Potency [15] | outcome [16] | Potency [20] | Potency [18] | max response (KB-3-1) -10.8% | Potency (astro)
-3.62%: activity change, negative = inhibition [17]

O=C(O)CCCO
inactive: Potency [2] | Potency [1] | max response (KB-3-1) 4.02% | Potency (astro)

Clc1ccc([C@@H]2C[C@H]3CC[C@@H]2N3)cn1
0.171%: max response ([24]; measured here: cell count channel max response)
-1.79%: max response ([24]; measured here: lipid channel max response)
inactive: Potency [21] | outcome [22] | Potency [23] | activity change, negative = inhibition ([24]; at 57.5 µM (top of the series)) -3.65% | Potency [25] | Potency [26] | Potency [1] | Potency [9] | Potency [10] | Potency [11] | Potency [12] | Potency [27] | Potency [28] | max response (KB-3-1) -6.98% | Potency (astro)

COc1ccc(OC)c(C[C@H](C)N)c1
inactive: Potency [2] | Potency [1] | max response (KB-3-1) 4.2% | Potency (astro)

— PubChem BioAssay (NCATS)
